Screening results as filed in PubChem BioAssay.
An excerpt weighted towards active compounds, which were near 18% of everything screened.
TDP1 block: blocks human tyrosyl-DNA phosphodiesterase 1 | Q9NUW8 | recombinant TDP1, AlphaScreen DNA substrate cleavage | Potency, µM (doses to about 130 µM), inactives show at the top dose activity change, negative = inhibition, hits mostly inhibitors | hit rate 0.28% among 350,000 | AID 485290; note: nearly all actives have a fitted effect of over 40% in size
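Here, a 5' biotin and 3' phosphotyrosine-FITC DNA oligonucleotide reports Tdp1 activity: intact substrate bridges AlphaScreen beads, while cleavage leaves a 3' phosphate and drops signal. All incubations at room temperature.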
VDR inh: inhibitors of human vitamin D receptor | Potency, µM, for inactives: max response, negative = inhibition, most hits filed as inhibitors | hit rate 0.93% among 400,000 | VDR-SRC2-3 peptide fluorescence polarization, 2 h | P11473
Target sequence (P11473 whole entry, looked up): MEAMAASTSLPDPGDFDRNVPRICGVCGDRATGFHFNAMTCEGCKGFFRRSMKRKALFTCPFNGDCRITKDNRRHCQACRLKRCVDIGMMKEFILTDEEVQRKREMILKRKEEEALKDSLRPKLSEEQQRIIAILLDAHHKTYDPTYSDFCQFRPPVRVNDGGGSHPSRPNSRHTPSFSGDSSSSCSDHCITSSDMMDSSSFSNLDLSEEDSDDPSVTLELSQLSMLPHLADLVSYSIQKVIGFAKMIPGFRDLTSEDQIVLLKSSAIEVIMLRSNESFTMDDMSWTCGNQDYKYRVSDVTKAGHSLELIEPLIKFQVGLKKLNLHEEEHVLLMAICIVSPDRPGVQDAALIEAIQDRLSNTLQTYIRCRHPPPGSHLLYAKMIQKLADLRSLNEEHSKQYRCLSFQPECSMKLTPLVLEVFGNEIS
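Compounds are added to VDR with labelled SRC2-3 coactivator peptide and held 2 h at room temperature. Inhibition of the VDR–peptide interaction is then read as a change in fluorescence polarization.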
DT40 TDP1 CPT: DT40-hTDP1 cell growth loss with CPT; chicken DT40 Tdp1-/-;hTDP1 cells + 20 nM CPT, ATP luminescence, 48 h; Potency, µM (top dose mostly 46.2 µM), without a hit: top-dose activity change, negative = growth inhibition, hits mostly inhibitors; hit rate 12% among 420,000; AID 686979; note: nearly all actives have a fitted effect of over 55% in size
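Cell growth measured by CellTiter-Glo luminescence after a minimum 48 h, 37 C compound exposure with 20 nM CPT in Tdp1-knockout DT40 cells stably expressing hTDP1, seeded 400/well; qHTS titration format.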
PLK1 PBD block: PLK1 (human) polo-box domain binding inhibition. P53350. Plk1 PBD binding of FITC phosphopeptide, fluorescence polarization. Potency, µM, without a hit: max response, negative = inhibition, hits mostly inhibitors. hit rate 2.8% among 360,000; note: series mostly up to about 57 µM; nearly all actives have a fitted effect of over 65% in size
TDP1 cell noCPT: qHTS for Inhibitors of human tyrosyl-DNA phosphodiesterase 1 (TDP1): qHTS in cells in absence of CPT; Potency, µM (highest dose often 46.2 µM), without a hit: at the highest dose activity change, negative = growth inhibition, actives largely listed as inhibitors; DT40 Tdp1-/- hTDP1 cells, no CPT, ATP luminescence, 48 h; hit rate 15% among 420,000; note: nearly all actives have a fitted effect of over 55% in size
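Compound effects on proliferation are scored in DT40 Tdp1-/-;hTDP1 cells in the absence of CPT. ATP levels (CellTiter-Glo luminescence) are recorded after a ≥48 hr, 37 °C incubation.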
KAT2A inh: GCN5L2 (KAT2A) acetyltransferase inhibition; Q92830; GCN5L2 HAT assay, ThioGlo1 CoA-SH fluorescence; Potency, µM (titrated, usually from 58.9 µM), without a hit: at the highest dose activity change, negative = inhibition, actives largely listed as inhibitors; hit rate 0.21% among 390,000; AID 504327
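Enzyme at 20nM final was mixed with library compounds for 15 min at room temperature. Peptide H3(1-25) at 75uM, acetyl-CoA at 70uM and ThioGlo1 at 50uM were then added. Plates were read immediately and after 20 min (Ex340nm/Em540nm).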
* = called active by the depositor; ? = inconclusive; . = not tested or not shown; [ ] = remark or other dose. Calls come from the whole dose curve; as a rule, active = well fitted curve in the direction sought with a large enough effect; inconclusive = small, poorly fitted or top-dose-only effect, or another doubt; inactive = no such curve, though single readings can be large; an effect the other way counts as inactive or inconclusive. % is set by controls: 0 for no effect and ±100 for the full control effect; potency is the fitted concentration of half-maximal effect.

SMILES	TDP1 block	VDR inh	DT40 TDP1 CPT	PLK1 PBD block	TDP1 cell noCPT	KAT2A inh
COc1ccc2ccccc2c1CN1CCN(C(=O)c2ccco2)CC1	8%[0.0935 µM]	1%	18µM*	-10%	15µM*	-2%
CCCCCCn1c(=O)n2n(c1=O)C[C@]1(OC(=O)NCc3ccccc3F)CN(S(=O)(=O)c3ccc(C)cc3)C[C@]1(O)C2	.	.	?	4%	15µM*	.
COc1ccc(CN(C(=O)c2snc(C(N)=O)c2N)C(CC(C)C)C(=O)NC2CCCCC2)cc1 (centres undefined)	6%	-14%	?	-6%	?	-26%
CCN(CC)c1cc(C)c2cc(NC(=O)CNC(C)=O)ccc2n1	4%	4%	32%	-4%	-12%	-4%
CCOC(=O)c1c(C)nc2sc(C(N)=O)c(N)c2c1-c1ccc(OC)cc1	-1%	10%	?	-5%	21µM*	-2%
COc1cc(-c2cc(NC(C)=O)c3ncc(-c4ccc(F)cc4)n3c2)cc(OC)c1OC	.	.	?	?	15µM*	.
COCC(C)n1c(-c2ccc3c(c2)NC(=O)CO3)csc1=Nc1ccc(OC(F)F)cc1 (centres undefined)	10%	2%	5.2µM*	2%	6.5µM*	-4%
CN(CCO)C(=O)c1cn(C2CCN(Cc3ccc4ccccc4c3)CC2)nn1	.	.	16%[9.04 µM]	.	-9%	.
CCc1nc2ccc(C(=O)NCCCN(C)C)cn2c1N(C)Cc1ccc(OC)cc1	.	.	?	-9%	?	.
COc1ccc(CNC(=O)c2ccc(NC(=O)C3=CSCCO3)cc2)cc1	2%	-6%	?	1%	13%	-19%
O=C(CCn1ccc2cc(S(=O)(=O)N3CCCC3)ccc21)NCc1cccc(F)c1	2%	?	?	7.5µM*	?	-5%
NC(=O)c1c(NC(=O)c2noc3c2CCCC3)sc2c1CCCC2	-5%	50µM*	?	.	?	-26%
O=C(c1cnc(N2CCCCC2)c2ccccc12)N1CCN(c2cccc(Cl)c2)CC1	-4%	5%	?	.	16µM*	-12%
Cn1c(=O)c(-c2cc(F)cc(F)c2)nc2cnc(Oc3cccc(Cl)c3)nc21	.	0%	6%	.	-8%	-26%
CCCCCn1c(CNC(=O)c2ccc(F)cc2)nc2ccccc21	-3%	-6%	16µM*	.	21µM*	-7%
CCC(=O)N1CCc2cc(S(=O)(=O)NCCC(=O)N3CCN(c4cccc(C)c4)C(C)C3)ccc21 (centres undefined)	1%	-12%	21µM*	7%	9.2µM*	-2%
COc1ccc(OC)c(S(=O)(=O)N/N=C\c2cn(CC(N)=O)c3ccccc23)c1	2%	2%	13µM*	-2%	?	-8%
CC1CCCN(S(=O)(=O)c2ccc(S(=O)(=O)N3CCCN(Cc4ccccc4)C3)cc2)C1 (centres undefined)	1%	2%	16µM*	0%	?	-7%
Cc1ccc(C)c(NC(=O)CN(C)C(=O)c2nn(C)c(=O)c3ccccc23)c1	1%	-5%	-14%	-2%	?	0%
CC(=O)Oc1ccc2c(=O)c(Oc3ccccc3)coc2c1OC(C)=O	.	-4%	-20%	?	?	0%
O=C(c1cccc(S(=O)(=O)N2CCN(c3ccc(F)cc3)CC2)c1)N1CCN(c2ccccc2O)CC1	.	12%	?	2%	?	.
CN(C)c1nc(C(N)=O)nc(N2CCOCC2)n1	3%	17%	-8%	1%	-28%	-1%
Cc1ccc(Cn2nnc3c(=O)n(CC(=O)OCc4ccccc4)cnc32)cc1	7%	0%	18µM*	3%	16µM*	-6%
CC(C)(C)c1cc(NCCCn2ccnc2)n2ncc(-c3ccccc3)c2n1	9%	-1%	15%	2%	?	-6%
C[n+]1ccccc1COc1ccc(C(C)(C)C)cc1	4%	-1%	2.1µM*	-3%	2.3µM*	2%
SMILES	TDP1 block	VDR inh	DT40 TDP1 CPT	PLK1 PBD block	TDP1 cell noCPT	KAT2A inh
O=C1C=C(c2cccc3c2Oc2ccccc2S3)C[C@@H](c2ccc(Cl)cc2)C1	1%	-11%	?	-1%	?	-2%
CC(=O)NC(=S)Nc1ccc(NC(=O)COc2ccc(C(C)C)cc2)cc1	1%	-11%	-4%	-7%	-22%	1%
CCCOc1ncnc2c1[nH]c1ccccc12	6%	3%	23µM*	-9%	21µM*	0%
O=C(O)CCC(=O)Nc1ccc(NC(=O)c2ccc(Cl)cc2Cl)c(Cl)c1	0%	-11%	-13%	21µM*	-6%	-6%
CCC(C)Sc1ccc([C@@H]2[C@@H]3C(=O)N(C)C(=O)[C@@H]3[C@]3(C(=O)OC)CCCCN23)cc1 (some centres undefined)	0%	-2%	18µM*	-2%	?	-11%
CCOC(=O)C1CCCN(C(=S)Nc2cccc(Cl)c2)C1 (centres undefined)	1%	7%	-2%	-4%	-5%	2%
